Results on 40 compounds are retold here after PubChem BioAssay (Tox21).

Values joined by “and” are separate entries in the source; they are usually repeats but may differ in a detail not shown here. Equal entries are not always repeated. Records with an inconclusive call do not appear. Entries that show only a call come without a potency. Active and inactive are the calls of the source. Calls come from the whole dose curve; as a rule, active = well fitted activation curve with a large enough effect in the repeat runs; inconclusive = weak or mixed curves, or effect the other way; inactive = no such curve, though single readings can be large or run the other way.
Potency is the fitted concentration of half-maximal effect.

A short description of this assay: qHTS assay to identify small molecule agonists of the retinoic acid receptor (RAR) signaling pathway (AID 1159553). As to conditions: C3RL4 RARE luciferase reporter, agonist, 6 h; series mostly up to 73.3 µM. The text has this:
National Center for Advancing Translational Sciences [NCATS] NIH Chemical Genomics Center [NCGC] U.S. Environmental Protection Agency [EPA] National Institutes of Environmental Health Sciences [NIEHS] National Toxicology Program [NTP] Assay overview: All-trans Retinoic acid (atRA) is the potent natural metabolite of retinol and plays an important role in normal embryonic development and maintenance of cellular phenotype in adult animals. atRA is the activating ligand for the retinoic acid receptors (RARs) which form heterodimers with retinoid X receptors (RXRs) on the retinoic acid response element (RARE). Through activation of the RAR/RXRs nuclear receptors, atRA regulates the transcription of a large number of protein-coding genes and regulatory RNAs. Intracellular levels of atRA are controlled by the retinol signaling pathway (RSP) that regulates the biosynthesis and catabolism of atRA to maintain physiological levels. Chemicals that interfere with the RSP can cause abnormal intracellular levels of atRA and therefore are potential developmental toxicants. To assess compounds for the potential adverse effect on embryonic development through interfering with retinol signaling, a cell-based RARE luciferase reporter gene assay was used. C3RL4 cell line (OARSA/CFSAN/FDA, Laurel, MD) was used to screen Tox21 10K compound library for identifying activators of the RSP.
Assay Protocol Summary: C3RL4 cells were seeded at 1,000/well in 5 uL of assay medium into white solid 1,536-well tissue culture plates (Greiner Bio-One North America Inc. Monroe, NC) using a Multidrop Combi (Thermo Scientific, Waltham, MA) dispenser. After incubation at 37 C and 5% CO2 for an overnight, 23 nL of compounds dissolved in DMSO, positive control or DMSO only were transferred by a Pintool station (Kalypsys, San Diego, CA). After 6 hr incubation at 37 C and 5% CO2, 5 uL of Amplite Luciferase reagent (AAT Bioquest Inc. Sunnyvale, CA) was added to each assay plate using a Flying Reagent Dispenser (FRD) (Aurora Discovery, San Diego, CA). Luminescence was quantified on a ViewLux plate reader (PerkinElmer, Waltham, MA) after 30 min incubation at room temperature.
On to `CCCCc1ncc(/C=C(\Cc2cccs2)C(=O)O)n1Cc1ccc(C(=O)O)cc1`, for which the Potency result is “inactive”.
The value for `O=C(NCC1CN(c2ccc(N3CCOCC3=O)cc2)C(=O)O1)c1ccc(Cl)s1` (stereo not given) was “inactive”.
The value for `O=C(O)CC(=O)C(=O)O` was “inactive”.
The value for `O=C1C(O)=C(O)C(=O)C(O)=C1O` was “inactive”; that for `CC1OC(=O)C(C)OC1=O` (stereo not given) was “inactive”; that for `O=C(O)c1nc(Cl)c(Cl)c(Cl)c1Cl` was “inactive”.
As to `CCCCC(CC)COC(=O)COc1ccc(Cl)cc1Cl` (stereo not given), the Potency entry was “inactive”.
The value for `C#Cc1cccc(Nc2ncnc3cc(OCCOC)c(OCCOC)cc23)c1` was “inactive”.
As to `CCC(=O)O[C@]1(C(=O)CCl)[C@@H](C)C[C@H]2[C@@H]3CCC4=CC(=O)C=C[C@]4(C)[C@@]3(F)[C@@H](O)C[C@@]21C`, the Potency result was “inactive”.
The value for `CCN(CC)CCOC(=O)C(Cc1cccc2ccccc12)CC1CCCO1` (stereo not given) was “inactive”.
Take `CCCCC/C=C\C/C=C\CCCCCCCC(=O)NC(C)c1ccccc1` (stereo not given): the Potency result was “inactive”.
The value for `C=CC(=O)OCCOc1ccccc1` was “inactive”; that for `CCOc1ccc(N=Nc2ccc(/C=C/c3ccc(N=Nc4ccc(OCC)cc4)cc3S(=O)(=O)O)c(S(=O)(=O)O)c2)cc1` was “inactive”; that for `C=CC(=O)OCCOCCOCCOCCOC(=O)C=C` was 19.4 µM (active) and 17.1 µM (active).
On to `O=C(O)C1(C(=O)O)CCC1.[NH2-].[NH2-].[Pt+2]`, for which the Potency entry was “inactive”.
The value for `Nc1ccc(S(=O)(=O)Nc2ccccc2)cc1` was “inactive”; that for `CC(=O)OC[C@H]1O[C@@H](n2ncc(=O)[nH]c2=O)[C@H](OC(C)=O)[C@@H]1OC(C)=O` was “inactive”.
The value for `Cc1nn(C)c(Oc2ccccc2)c1/C=N/OCc1ccc(C(=O)OC(C)(C)C)cc1` was “inactive”.
The value for `O=C1CCC(=O)O1` was “inactive”.
With `CC(C)OC(=O)C(C)N(C(=O)c1ccccc1)c1ccc(F)c(Cl)c1` (stereo not given), the Potency entry was “inactive”.
As for `Cc1cc(N)c2cc(NC(=O)Nc3ccc4nc(C)cc(N)c4c3)ccc2n1`, the Potency entry was “inactive”.
The value for `O=[N+]([O-])c1ccc2[nH]ncc2c1` was “inactive”; that for `CCNc1cc(O)ccc1C` was “inactive”; that for `Cc1cc(C(=O)O)ccc1[N+](=O)[O-]` was “inactive”.
`CCOC(=O)COC(=O)c1cc(Oc2ccc(C(F)(F)F)cc2Cl)ccc1[N+](=O)[O-]`: the Potency entry is “inactive”.
As to `CCOC(=O)C(O)c1ccccc1` (stereo not given), the Potency entry is “inactive”.
As for `Cc1oc(-c2ccccc2)nc1CCOc1cccc2c1ccn2CCC(=O)O`, the Potency result is “inactive”.
Regarding `CCO[C@H](Cc1ccc(OCCc2ccc(OS(C)(=O)=O)cc2)cc1)C(=O)O`, the Potency result was “inactive”.
The value for `Cc1ccc(C(=O)Oc2ccc(C(O)CNC(C)(C)C)cc2OC(=O)c2ccc(C)cc2)cc1` (stereo not given) was “inactive”; that for `C=CC1CC2C=CC1C2` (stereo not given) was “inactive”; that for `CN(C)CCCN1c2ccccc2Sc2ccccc21` was “inactive”.
The value for `CCCCCCCCCCCC(=O)OC[C@@H](O)[C@H]1OC[C@H](OCCO)[C@H]1OCCO` was “inactive”; that for `CCCOC(C(=O)OC1CCN(C)CC1)(c1ccccc1)c1ccccc1` was “inactive”.
The value for `Cc1cccc(C)c1OCC(=O)N[C@@H](Cc1ccccc1)[C@@H](O)C[C@H](Cc1ccccc1)NC(=O)[C@H](C(C)C)N1CCCNC1=O` was “inactive”; that for `CN(Cc1ccc(C(C)(C)C)cc1)Cc1cccc2ccccc12` was “inactive”.
Turning to `CNC(=O)CN(CCN(CCN(CC(=O)[O-])CC(=O)NC)CC(=O)[O-])CC(=O)[O-].O.[Gd+3]`, the Potency entry is “inactive”.
With `ClCCOCCOCCCl`, the Potency result was “inactive”.
The value for `O=P(O)(OCc1ccccc1)OCc1ccccc1` was “inactive”.
For the compound `CCOCC(O)COc1ccc(NC(=O)CC[S+](C)C)cc1` (stereo not given), the Potency result is “inactive”.
Turning to `O=C(OCCc1ccccc1)c1ccccc1`, the Potency was 386 nM (active).
